Reference: PubChem BioAssay (NCATS)
Results filed as inconclusive are left out. Activity calls are given as the source filed them. Unless noted, calls come from the whole dose curve; as a rule, active = well fitted curve in the direction sought with a large enough effect; inconclusive = small, poorly fitted or top-dose-only effect, or another doubt; inactive = no such curve, though single readings can be large; an effect the other way counts as inactive or inconclusive.

Assays:
[1] = Cell Viability - HepG2 (AID 433; calls by dose curve;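 note: potency is the fitted concentration of half-maximal effect; potency for ATP loss meaning cytotoxicity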); settings: qHTS
In short: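 Cytotoxicity is scored as loss of intracellular ATP in HepG2 cells exposed to compounds for 40 h. Concentration-response curves, normalized to DMSO and 100 uM tamoxifen, give AC50 values.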

[2] = Cell Viability - N2a (AID 540); settings: N2a mouse neuroblastoma cell viability; activity change, negative = cytotoxicity: at 92.2 µM (top of the series);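 note: plate controls were DMSO alone for no effect and tamoxifen control for full effect; nearly all actives have a fitted effect of over 45% in size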
In short: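 CellTiter-Glo ATP luminescence, read 20 min after reagent at room temperature, reported viability following 40 h compound treatment at 37 °C. N2a mouse neuroblastoma cells seeded 1500/well; Hill equation gave AC50.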

[3] = Cellular Toxicity (caspase-3) BJ (AID 658);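 note: 0% = DMSO basal and 100% = 10 µM staurosporine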
In short: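 Plated BJ cells (1000/well) rested 5 hr, received compound for 16 hr at 37 °C, then Caspase-Glo 3/7 reagent for 1 hr at room temperature before luminescence reading.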

[4] = MultiTox-Fluor Cytotoxicity Assay - LYMP1-002 - Live Cells (AID 955); note: % is set by controls: 0 for no effect and ±100 for the full control effect
In short: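 After 16 h compound exposure at 37 C, live LYMP1-002 lymphoblastoid cells (2500/well) were quantified by cleavage of cell-permeant GF-AFC substrate, read at 405/510 nm after 60 min. Concentration-response fitted with Hill equation for AC50.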

[5] = Cell Viability - LYMP2-011 (AID 969);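 note: 0% = DMSO only and full inhibition = 92 µM tetraoctylammonium bromide; nearly all actives have a fitted effect of over 60% in size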
In short: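 Cytotoxicity qHTS with ATP content as read-out: lymphoblastoid cells (2500/well) exposed to compound for 24 h at 37 C, then luciferase luminescence measured. Concentration-response data fitted with the standard Hill equation to give AC50.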

[6] = Cell Viability - LYMP2-023 (AID 975);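 note: cellular ATP measured by luciferase luminescence as viability proxy; plate controls were DMSO only for no effect and 92 µM tetraoctylammonium bromide control for full effect; nearly all actives have a fitted effect of over 55% in size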
In short: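 Intracellular ATP, read by CellTiter-Glo luminescence, reports viability after 24 hr compound exposure at 37 C. 2500 lymphoblastoid cells/well (LYMP2-023) seeded 5 hr beforehand; Hill fits give AC50; positive control tetraoctylammonium bromide.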

[7] = Cell Viability - LYMP2-025 (AID 976);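 note: plate controls were DMSO only for no effect and tetraoctylammonium bromide control for full effect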
In short: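 Cytotoxicity read as loss of intracellular ATP (luciferase luminescence) after 24 h compound treatment at 37 C. Uses LYMP2-025 lymphoblastoid cells in 1536-well format; Hill-equation modelling gives AC50; tetraoctylammonium bromide as positive control.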

[8] = Cell Viability - LYMP2-012 (AID 982);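 note: cellular ATP by luciferase luminescence where a drop means cytotoxicity; cells exposed to compound for one day before reading; 0% = DMSO only and full loss = 92 µM tetraoctylammonium bromide; nearly all actives have a fitted effect of over 55% in size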
[9] = Cell Viability - LYMP2-016 (AID 984); note: % is set by controls: 0 for no effect and ±100 for the full control effect; nearly all actives have a fitted effect of over 55% in size
In short: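 Acute toxicity in a Coriell human lymphoblastoid line is scored as loss of intracellular ATP over 24 h of treatment in complete medium. CellTiter-Glo signal is fitted across concentrations with the Hill equation to give AC50.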

[10] = Cell Viability - LYMP2-020 (AID 986);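 note: plate controls were DMSO only for no effect and tetraoctylammonium bromide at 92 µM for full effect; nearly all actives have a fitted effect of over 55% in size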
In short: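 Cytotoxicity in qHTS format: luminescent ATP readout from CellTiter-Glo after 24 h compound exposure at 37 C in complete medium. LYMP2-020 lymphoblastoid cells were seeded at 2500/well; concentration-response data fitted to the Hill equation for AC50.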

[11] = Cell Viability - LYMP2-022 (AID 987)
In short: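 Cytotoxicity read as decreased cellular ATP (CellTiter-Glo luminescence, 30 min room temperature) after 24 hours compound exposure of 2500 lymphoblastoid LYMP2-022 cells/well at 37 C. Concentration-response data fitted with standard Hill equation for AC50.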

[12] = molecular target: Vitamin D3 receptor (Homo sapiens) (UniProt P11473); assay: qHTS assay for small molecule agonists of vitamin D receptor signaling (AID 588543; calls by dose curve;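 note: 0% = DMSO basal and 100% = reference agonist control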)
In short: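 qHTS in agonist mode: compound titrations stimulate a VDR-driven β-lactamase reporter in HEK293T cells over 16 h at 37 °C. Response normalized to 50 nM 1α,25-dihydroxyvitamin D3 = 100%, DMSO = 0%; Hill fitting gives EC50 and maximal response.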

[13] = molecular target: Retinoic acid receptor RXR-alpha (Homo sapiens) (UniProt P19793); assay: qHTS assay for small molecule antagonists of retinoid X receptor alpha signaling (AID 588546; active = well fitted inhibition curve with a large enough effect in the signal ratio, with a control signal flat, not every such curve was filed as active; the % refers to the signal ratio;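 note: cells stimulated with 9-cis-retinoic acid as agonist; % is set by controls: 0 for no effect and ±100 for the full control effect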); settings: HEK293T RXRa-UAS-bla, beta-lactamase ratio, antagonist mode
In short: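 Beta-lactamase reporter inhibition, read as CCF4 fluorescence ratio (ex 405, em 460/530 nm) after 2 h at RT. HEK293T UAS-bla cells, 2500/well, were stimulated with 9-cis-RA at 500 or 100 nM final alongside test compound for 18 h at 37 C.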

[14] = molecular target: Voltage-gated inwardly rectifying potassium channel KCNH2 (Homo sapiens) (UniProt Q12809); assay: qHTS Assay for Small Molecule Inhibitors of the Human hERG Channel Activity (AID 588834);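 note: U2OS cells transduced with hERG by BacMam; top concentration of the series differs between compounds; % is set by controls: 0 for no effect and ±100 for the full control effect; lower thallium flux fluorescence means stronger hERG block; nearly all actives have a fitted effect of over 50% in size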
In short: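 Cells were infected with hERG-BacMam virus for 4 hrs at room temperature, grown overnight, then seeded at 2000/well. After dye loading and roughly 10 min compound treatment, thallium influx was triggered and fluorescence recorded.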

[15] = qHTS assay for small molecule activators of the p53 signaling pathway (AID 651743; active = well fitted activation curve with a large enough effect in the signal ratio, not every such curve was filed as active; the % refers to the signal ratio; note: % of control where 0% means no effect); settings: HCT-116 p53RE-bla, beta-lactamase FRET ratio, 16 h; activation: stronger effect = higher value
In short: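 Agonist-mode quantitative HTS in HCT-116 cells carrying a p53-response-element beta-lactamase reporter; 16 h compound treatment at 37 C, then FRET substrate loading for 2 h at room temperature and fluorescence read.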

[16] = qHTS assay for cell viability of HEK293 cells (AID 743288); settings: ATP luminescence (CellTiter-Glo), 18 h, stronger effect = lower value; note: % is set by controls: 0 for no effect and ±100 for the full control effect; nearly all actives have a fitted effect of over 50% in size
In short: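 Quantitative high-throughput screen: compounds were pinned onto parental HEK293 cells (2,000 per well) after a minimum 5 h settling at 37 C, incubated 18 h at 37 C, and intracellular ATP measured by luciferase luminescence.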

[17] = Cellular Toxicity (caspase-3) Jurkat (AID 655); settings: Jurkat caspase-3 activation, luminescence; caspase-3 activation: at 92.2 µM (top of the series), DMSO = 0%, tamoxifen = 100%;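 note: cells exposed to compound for 16 h at 37 °C before reading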
In short: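 Caspase 3/7 activation is scored as increased luminescence in Jurkat cells cultured with compound for 16 hours in complete medium. AC50 values come from Hill fits of qHTS concentration-response data normalized to DMSO and 100 uM tamoxifen controls.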

[18] = Cell Viability - LYMP2-002 (AID 977);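 note: plate controls were DMSO only for no effect and 92 µM tetraoctylammonium bromide for full effect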
In short: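 In this qHTS viability screen, 2500 human lymphoblastoid cells per well receive compound for 24 hr at 37 C, and luciferase-based ATP luminescence gives the viability signal. Tetraoctylammonium bromide serves as positive control.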

[19] = Cell Viability - LYMP2-014 (AID 983);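 note: plate controls were DMSO only for no effect and 92 µM tetraoctylammonium bromide for full effect; nearly all actives have a fitted effect of over 50% in size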
In short: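 Intracellular ATP loss, read by luciferase luminescence, measures acute cytotoxicity after 24 h compound exposure of lymphoblastoid LYMP2-014 cells (2500/well, 37 C). Concentration-response data fitted to the Hill equation for AC50.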

[20] = Cell Viability - LYMP2-004 (AID 966);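 note: plate controls were DMSO only for no effect and tetraoctylammonium bromide control for full effect; nearly all actives have a fitted effect of over 65% in size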
In short: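 AC50 values come from Hill modelling of concentration-dependent loss of intracellular ATP, measured by CellTiter-Glo luminescence. Human LYMP2-004 lymphoblastoid cells (2500/well) were exposed to compound for 24 h at 37 C.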

Sequence of Retinoic acid receptor RXR-alpha (Homo sapiens) (P19793 whole entry, looked up): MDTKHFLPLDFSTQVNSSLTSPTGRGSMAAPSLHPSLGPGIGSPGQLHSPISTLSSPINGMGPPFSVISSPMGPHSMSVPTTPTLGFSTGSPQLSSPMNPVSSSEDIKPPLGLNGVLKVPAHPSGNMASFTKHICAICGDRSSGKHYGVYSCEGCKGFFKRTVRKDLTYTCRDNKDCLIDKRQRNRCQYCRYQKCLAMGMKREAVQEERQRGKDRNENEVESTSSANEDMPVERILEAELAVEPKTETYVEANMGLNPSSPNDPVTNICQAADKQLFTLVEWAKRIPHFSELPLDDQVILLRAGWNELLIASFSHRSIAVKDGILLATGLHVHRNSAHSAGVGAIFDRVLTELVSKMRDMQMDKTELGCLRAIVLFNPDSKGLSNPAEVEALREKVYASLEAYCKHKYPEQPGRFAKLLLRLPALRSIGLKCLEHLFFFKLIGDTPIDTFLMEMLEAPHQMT
Sequence of Vitamin D3 receptor (Homo sapiens) (P11473 whole entry, looked up): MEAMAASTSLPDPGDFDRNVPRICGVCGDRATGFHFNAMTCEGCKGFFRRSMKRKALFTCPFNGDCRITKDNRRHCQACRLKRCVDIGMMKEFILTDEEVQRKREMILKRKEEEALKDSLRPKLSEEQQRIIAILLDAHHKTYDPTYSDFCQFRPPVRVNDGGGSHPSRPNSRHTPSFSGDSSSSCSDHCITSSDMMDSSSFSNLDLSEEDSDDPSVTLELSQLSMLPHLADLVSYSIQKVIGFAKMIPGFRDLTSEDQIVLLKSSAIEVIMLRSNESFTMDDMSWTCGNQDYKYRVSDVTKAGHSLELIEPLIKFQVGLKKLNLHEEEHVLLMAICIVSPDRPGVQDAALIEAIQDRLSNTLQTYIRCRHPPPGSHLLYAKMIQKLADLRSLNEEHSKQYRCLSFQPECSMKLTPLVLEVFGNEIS
Sequence of Voltage-gated inwardly rectifying potassium channel KCNH2 (Homo sapiens) (Q12809 whole entry, looked up): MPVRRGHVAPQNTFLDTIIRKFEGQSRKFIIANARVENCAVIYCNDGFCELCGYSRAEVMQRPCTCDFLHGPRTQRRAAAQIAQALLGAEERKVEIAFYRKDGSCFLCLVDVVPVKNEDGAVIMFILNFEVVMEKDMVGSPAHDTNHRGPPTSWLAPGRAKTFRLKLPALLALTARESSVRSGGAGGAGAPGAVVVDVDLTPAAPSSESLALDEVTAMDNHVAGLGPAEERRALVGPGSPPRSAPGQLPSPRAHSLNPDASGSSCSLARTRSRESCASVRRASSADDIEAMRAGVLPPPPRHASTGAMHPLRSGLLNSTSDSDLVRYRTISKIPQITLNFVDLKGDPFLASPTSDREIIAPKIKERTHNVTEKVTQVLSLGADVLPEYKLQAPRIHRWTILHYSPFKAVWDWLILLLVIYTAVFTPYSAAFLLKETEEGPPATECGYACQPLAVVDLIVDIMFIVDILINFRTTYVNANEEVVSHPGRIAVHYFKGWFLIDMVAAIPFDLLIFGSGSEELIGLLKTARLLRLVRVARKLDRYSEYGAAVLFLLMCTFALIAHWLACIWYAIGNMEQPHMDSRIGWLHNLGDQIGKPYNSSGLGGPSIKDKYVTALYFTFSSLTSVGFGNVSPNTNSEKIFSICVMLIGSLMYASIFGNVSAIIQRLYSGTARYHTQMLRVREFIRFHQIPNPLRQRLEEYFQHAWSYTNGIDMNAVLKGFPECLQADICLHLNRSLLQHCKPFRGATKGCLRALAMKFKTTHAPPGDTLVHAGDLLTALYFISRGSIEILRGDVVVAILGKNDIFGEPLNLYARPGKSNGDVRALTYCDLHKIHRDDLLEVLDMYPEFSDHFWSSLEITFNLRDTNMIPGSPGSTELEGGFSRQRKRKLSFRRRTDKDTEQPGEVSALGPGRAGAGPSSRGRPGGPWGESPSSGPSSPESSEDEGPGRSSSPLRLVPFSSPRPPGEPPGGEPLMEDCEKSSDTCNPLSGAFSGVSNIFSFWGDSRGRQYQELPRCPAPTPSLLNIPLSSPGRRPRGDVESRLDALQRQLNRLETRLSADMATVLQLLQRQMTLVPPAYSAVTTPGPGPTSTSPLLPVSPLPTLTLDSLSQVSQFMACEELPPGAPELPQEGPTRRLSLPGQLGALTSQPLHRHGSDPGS

CC(C)[N+](=O)[O-]
inactive: Potency [1] > 92 µM | Potency [2] | outcome [3] | outcome [4] | Potency [5] | Potency [6] | Potency [7] | Potency [8] | Potency [9] | Potency [10] | Potency [11] | outcome [12] | max response [13] 14.3% | Potency [14] | activation [15] -2.67% | max response [16] -8.31%

O=[N+]([O-])c1ccccc1-c1ccccc1
inactive: Potency [2] | caspase-3 activation [17] 0.923% | outcome [4] | Potency [5] | Potency [6] | Potency [7] | Potency [18] | Potency [19] | Potency [10] | Potency [11] | max response [13] 0.902% | activation [15] -1.36%

FC(Cl)(Cl)Cl
inactive: caspase-3 activation [17] -0.152% | outcome [3] | outcome [4] | Potency [20] | Potency [5] | Potency [6] | Potency [7] | Potency [8] | Potency [19] | Potency [9] | Potency [11] | outcome [12] | max response [13] -1.5% | Potency [14] | activation [15] -3.53% | max response [16] -1.1%

CCC#N
inactive: Potency [2] | outcome [4] | Potency [20] | Potency [5] | Potency [6] | Potency [7] | Potency [18] | Potency [8] | Potency [19] | Potency [10] | Potency [11] | outcome [12] | max response [13] 10.5% | Potency [14] | max response [16] -7.94%

CC(C)CON=O
inactive: Potency [1] > 92 µM | Potency [2] | caspase-3 activation [17] -1.62% | outcome [3] | Potency [5] | Potency [6] | Potency [7] | Potency [18] | Potency [8] | Potency [19] | Potency [9] | Potency [10] | Potency [11] | outcome [12] | max response [13] 8.37% | Potency [14] | activation [15] -2.37% | max response [16] -12.6%

Nn1cnnc1
inactive: Potency [2] | caspase-3 activation [17] 0.14% | outcome [3] | outcome [4] | Potency [5] | Potency [6] | Potency [7] | Potency [18] | Potency [8] | Potency [19] | Potency [9] | Potency [10] | Potency [11] | outcome [12] | max response [13] 24.4% | Potency [14] | activation [15] 0.253%

CCCCCCCCCCCOC(=O)c1ccccc1C(=O)OCCCCCCCCCCC
inactive: Potency [2] | caspase-3 activation [17] 2.1% | outcome [3] | outcome [4] | Potency [20] | Potency [5] | Potency [6] | Potency [7] | Potency [18] | Potency [8] | Potency [9] | Potency [10] | outcome [12] | Potency [14] | activation [15] 2.34% | max response [16] 3%
